IL1B secr inh: qHTS for Inhibitors of Inflammasome Signaling: IL-1-beta AlphaLISA Primary Screen; THP-1 LPS/ATP IL-1B secretion, AlphaLISA, 16 h; hits give low values; activity change, % at 57.5 µM; actives 4.7% (n = 360,000); AID 743279, 2014; in the data active = activity change below about -50%; inconclusive = mostly about -30% to -49%
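Secreted IL-1B measured by AlphaLISA bead assay after 16 h compound exposure of THP-1 cells; compounds (final up to 57.5 uM) added 1 h before LPS (250 ng/mL) and ATP (1.25 mM) stimulation; lower signal means less secretion.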
DT40 TDP1 CPT: qHTS for Inhibitors of human tyrosyl-DNA phosphodiesterase 1 (TDP1): qHTS in cells in presence of CPT. actives 12% (n = 420,000). Potency, µM (top dose mostly 46.2 µM), usual class: inhibitors. chicken DT40 Tdp1-/-;hTDP1 cells + 20 nM CPT, ATP luminescence, 48 h; also: nearly all actives have a fitted effect of over 55% in size
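Cell growth measured by CellTiter-Glo luminescence after a minimum 48 h, 37 C compound exposure with 20 nM CPT in Tdp1-knockout DT40 cells stably expressing hTDP1, seeded 400/well; qHTS titration format.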
VP16 counter: VP16 counterscreen qHTS for inhibitors of ROR gamma transcriptional activity. Drosophila S2 Gal4-VP16 UAS-luciferase, luminescence, 20 h. Potency, µM (highest dose often 53.6 µM), most hits filed as inhibitors. actives 3.5% (n = 310,000). AID 2546, 2010;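 also: Gal4-VP16 expression switched on by copper sulfate through the metallothionein promoter; nearly all actives have a fitted effect of over 50% in size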
RORgamma inh: qHTS for inhibitors of ROR gamma transcriptional activity. Nuclear receptor ROR-gamma (Mus musculus), P51450. Drosophila S2 Gal4-RORgamma UAS-luciferase reporter, 20 h. Potency, µM (titrated, usually from 53.6 µM), most hits filed as inhibitors. actives 5.4% (n = 310,000). AID 2551, 2010; also: nearly all actives have a fitted effect of over 60% in size
Target sequence (P51450 whole entry, looked up, the tested form may be a part): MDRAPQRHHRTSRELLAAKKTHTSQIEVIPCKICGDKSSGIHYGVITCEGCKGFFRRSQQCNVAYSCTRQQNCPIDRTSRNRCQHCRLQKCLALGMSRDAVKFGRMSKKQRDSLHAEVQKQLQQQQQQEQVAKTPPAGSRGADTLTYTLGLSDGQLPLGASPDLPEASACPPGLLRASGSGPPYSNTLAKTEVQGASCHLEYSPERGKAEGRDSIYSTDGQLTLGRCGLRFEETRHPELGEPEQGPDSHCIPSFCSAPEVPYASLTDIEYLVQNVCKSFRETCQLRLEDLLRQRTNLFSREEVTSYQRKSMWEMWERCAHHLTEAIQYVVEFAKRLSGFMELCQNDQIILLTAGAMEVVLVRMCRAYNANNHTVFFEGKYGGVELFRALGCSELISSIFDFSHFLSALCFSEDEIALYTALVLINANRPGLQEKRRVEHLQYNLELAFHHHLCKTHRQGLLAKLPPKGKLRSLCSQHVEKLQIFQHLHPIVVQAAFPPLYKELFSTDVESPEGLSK
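Drosophila Schneider cells stably carrying a metallothionein-driven Gal4 DBD–ROR gamma fusion and a UAS-Photinus luciferase reporter were exposed to compound for 1 hr, then induced with copper sulfate (700 uM final) for 20 hr at ambient temperature before luminescence reading.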
DT40 TDP1 no CPT: qHTS for Inhibitors of human tyrosyl-DNA phosphodiesterase 1 (TDP1): qHTS in cells in absence of CPT; DT40 Tdp1-/- hTDP1 cells, no CPT, ATP luminescence, 48 h; Potency, µM (highest dose often 46.2 µM), actives largely listed as inhibitors; actives 15% (n = 420,000); AID 686978, 2013; also: nearly all actives have a fitted effect of over 55% in size
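Stably hTDP1-transfected Tdp1-null chicken DT40 cells were treated with library compounds minus camptothecin and grown for at least 48 hr at 37 °C, after which cellular ATP was quantified by luminescence.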
LDHA block: qHTS assay for inhibitors of human lactate dehydrogenase. L-lactate dehydrogenase A chain (Homo sapiens), P00338. purified LDHA, NADH/diaphorase-resazurin fluorescence; hits give low values. activity change, % (values are at about 110 or 230 µM). actives 0.15% (n = 480,000); in the data active = activity change below about -30%; inconclusive = mostly about -25% to -30%
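LDH5 2 nM; NADH 0.06 mM, pyruvate 0.2 mM; 200 mM Tris pH 7.4, EDTA, Tween-20; 5 min RT. Detection: diaphorase 0.133 mg/mL + resazurin 37 µM, fluorescence ex540/em590 at 0 and 20 min; normalized to enzyme-free and DMSO wells.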
A number is an active result. This is a sample that favours compounds with a hit; in the whole collection about 18% have one here. Unless noted, calls follow the shape of the dose curve; as a rule, active = well fitted curve in the direction sought with a large enough effect; inconclusive = small, poorly fitted or top-dose-only effect, or another doubt; inactive = no such curve, though single readings can be large; an effect the other way counts as inactive or inconclusive.

How did O=C(Cn1cc(SCc2ccc(C(F)(F)F)cc2)c2ccccc21)N1CCCCCC1 do in these assays?
DT40 TDP1 CPT: 18µM; DT40 TDP1 no CPT: inconclusive; LDHA block: inactive

How did Cn1cccc1C(=O)N1CCC[C@@]2(CCN(c3cccc(-c4ccccc4)c3)C2)C1 do in these assays?
DT40 TDP1 CPT: inconclusive; VP16 counter: inactive; RORgamma inh: inactive; DT40 TDP1 no CPT: inconclusive

Results for COc1ccc(C(=O)NCC(C)(C)SCc2c(C)cc(C)cc2C)cc1 ?
IL1B secr inh: -72.1; DT40 TDP1 CPT: 23.1µM; VP16 counter: inconclusive; RORgamma inh: inconclusive; DT40 TDP1 no CPT: 15.8µM; LDHA block: inactive

Results for COc1ccc(-c2nc(CSCC(=O)N3CCN(c4ccccc4F)CC3)c(C)o2)cc1 ?
DT40 TDP1 CPT: 16µM; DT40 TDP1 no CPT: 8.2µM; LDHA block: inactive

How did COCc1ccc(CNC(=O)C(C)(C)C)cc1 do in these assays?
LDHA block: inactive

What do the screens show for `Cc1ccc(C(CC(=O)NCc2ccco2)c2ccccc2)c(O)c1` (stereo unspecified)?
IL1B secr inh: inactive; DT40 TDP1 CPT: inactive; VP16 counter: inactive; RORgamma inh: inactive; DT40 TDP1 no CPT: inactive; LDHA block: inactive

What do the screens show for `COc1cccc(/C(C#N)=C/c2c(-c3ccc(Cl)cc3)nc3c(C)cccn23)c1`?
IL1B secr inh: -65.4; DT40 TDP1 CPT: 20.6µM; VP16 counter: inactive; RORgamma inh: inactive; DT40 TDP1 no CPT: 18.4µM; LDHA block: inactive

Results for O=C(NNc1ccccc1[N+](=O)[O-])Nc1ccc(F)cc1F ?
IL1B secr inh: inactive; DT40 TDP1 CPT: inconclusive; VP16 counter: inactive; RORgamma inh: inactive; DT40 TDP1 no CPT: inconclusive; LDHA block: inactive

What do the screens show for `COc1cccc(NC(=O)C2(C)CCN2Cc2ccc(-c3ccccc3)o2)c1` (stereo unspecified)?
IL1B secr inh: inactive; DT40 TDP1 CPT: inconclusive; DT40 TDP1 no CPT: inconclusive; LDHA block: inactive

What do the screens show for `CCN(CC)CCNC(=O)c1cc(-c2ccc(Br)s2)nc2ccccc12`?
IL1B secr inh: inconclusive; DT40 TDP1 CPT: 18.4µM; VP16 counter: inactive; RORgamma inh: inactive; DT40 TDP1 no CPT: 18.4µM; LDHA block: inactive

How did CCN(CC)C(=O)Cn1c(=O)n(-c2ccc(Cl)cc2)c(=O)c2c3c(sc21)CCCCC3 do in these assays?
DT40 TDP1 CPT: inconclusive; DT40 TDP1 no CPT: inconclusive; LDHA block: inactive

Results for COc1ccc(CN2CCC(Oc3ccc(C(=O)N4CCCCC4)cc3)CC2)cc1C ?
IL1B secr inh: -53; DT40 TDP1 CPT: inconclusive; VP16 counter: inactive; RORgamma inh: inactive; DT40 TDP1 no CPT: inconclusive; LDHA block: inactive

What do the screens show for `O=C(CNC(=O)C1COc2ccccc2O1)N/N=C\c1ccccc1Cl` (stereo unspecified)?
IL1B secr inh: inactive; DT40 TDP1 CPT: inactive; VP16 counter: inactive; RORgamma inh: inactive; DT40 TDP1 no CPT: inactive; LDHA block: inactive

Results for Cc1c(Cl)cccc1NC(=O)CCS(=O)(=O)c1ccc2c(c1)CC(C)N2C(=O)C1CC1 (stereo unspecified) ?
DT40 TDP1 CPT: 5.17µM; DT40 TDP1 no CPT: 4.11µM; LDHA block: inactive

Results for COc1ccc(OCC(=O)Nn2c(-c3ccc(OC)cc3)nc3ccccc3c2=O)cc1 ?
IL1B secr inh: inactive; DT40 TDP1 CPT: inactive; VP16 counter: 10µM; RORgamma inh: inconclusive; DT40 TDP1 no CPT: inconclusive; LDHA block: inactive

What do the screens show for `COc1ccc(C(=O)COC(=O)CCc2ccccc2)cc1`?
IL1B secr inh: inactive; DT40 TDP1 CPT: inactive; VP16 counter: inactive; RORgamma inh: inactive; DT40 TDP1 no CPT: inactive; LDHA block: inactive

What do the screens show for `CCn1cnnc1-c1cccc(NC(=O)Cc2ccc(F)cc2)c1`?
LDHA block: inactive

How did CC(=O)c1cc(C(=O)N2CCc3c([nH]c4ccccc34)C2C2CCCCC2)[nH]n1 (stereo unspecified) do in these assays?
IL1B secr inh: inactive; DT40 TDP1 CPT: inactive; VP16 counter: inactive; RORgamma inh: inactive; DT40 TDP1 no CPT: inconclusive; LDHA block: inactive

How did CCc1nnc(NC(=O)c2cc(=O)c3cc(C)cc(C)c3o2)s1 do in these assays?
LDHA block: inactive

Bioassay records from PubChem.
